A selection: hits, their analogues and other compounds. The true share with any hit is near 1.6%.
SIRT5 block: inhibitors of human sirtuin-5 desuccinylase. inhibition, % at 15 µM. 1.1% of 330,000 active. Purified SirT5, succinyl-peptide AMC, trypsin-coupled fluorescence. AID 652115; in the data active means inhibition above about 15%
NSD2 inh: NSD2 (human) methyltransferase inhibition. NSD2 peptide methylation, AlphaScreen, 120 min. inhibition, % at 12.5 µM. 0.54% of 310,000 active; in the data active means inhibition above about 50%
Target sequence (O96028 whole entry, looked up): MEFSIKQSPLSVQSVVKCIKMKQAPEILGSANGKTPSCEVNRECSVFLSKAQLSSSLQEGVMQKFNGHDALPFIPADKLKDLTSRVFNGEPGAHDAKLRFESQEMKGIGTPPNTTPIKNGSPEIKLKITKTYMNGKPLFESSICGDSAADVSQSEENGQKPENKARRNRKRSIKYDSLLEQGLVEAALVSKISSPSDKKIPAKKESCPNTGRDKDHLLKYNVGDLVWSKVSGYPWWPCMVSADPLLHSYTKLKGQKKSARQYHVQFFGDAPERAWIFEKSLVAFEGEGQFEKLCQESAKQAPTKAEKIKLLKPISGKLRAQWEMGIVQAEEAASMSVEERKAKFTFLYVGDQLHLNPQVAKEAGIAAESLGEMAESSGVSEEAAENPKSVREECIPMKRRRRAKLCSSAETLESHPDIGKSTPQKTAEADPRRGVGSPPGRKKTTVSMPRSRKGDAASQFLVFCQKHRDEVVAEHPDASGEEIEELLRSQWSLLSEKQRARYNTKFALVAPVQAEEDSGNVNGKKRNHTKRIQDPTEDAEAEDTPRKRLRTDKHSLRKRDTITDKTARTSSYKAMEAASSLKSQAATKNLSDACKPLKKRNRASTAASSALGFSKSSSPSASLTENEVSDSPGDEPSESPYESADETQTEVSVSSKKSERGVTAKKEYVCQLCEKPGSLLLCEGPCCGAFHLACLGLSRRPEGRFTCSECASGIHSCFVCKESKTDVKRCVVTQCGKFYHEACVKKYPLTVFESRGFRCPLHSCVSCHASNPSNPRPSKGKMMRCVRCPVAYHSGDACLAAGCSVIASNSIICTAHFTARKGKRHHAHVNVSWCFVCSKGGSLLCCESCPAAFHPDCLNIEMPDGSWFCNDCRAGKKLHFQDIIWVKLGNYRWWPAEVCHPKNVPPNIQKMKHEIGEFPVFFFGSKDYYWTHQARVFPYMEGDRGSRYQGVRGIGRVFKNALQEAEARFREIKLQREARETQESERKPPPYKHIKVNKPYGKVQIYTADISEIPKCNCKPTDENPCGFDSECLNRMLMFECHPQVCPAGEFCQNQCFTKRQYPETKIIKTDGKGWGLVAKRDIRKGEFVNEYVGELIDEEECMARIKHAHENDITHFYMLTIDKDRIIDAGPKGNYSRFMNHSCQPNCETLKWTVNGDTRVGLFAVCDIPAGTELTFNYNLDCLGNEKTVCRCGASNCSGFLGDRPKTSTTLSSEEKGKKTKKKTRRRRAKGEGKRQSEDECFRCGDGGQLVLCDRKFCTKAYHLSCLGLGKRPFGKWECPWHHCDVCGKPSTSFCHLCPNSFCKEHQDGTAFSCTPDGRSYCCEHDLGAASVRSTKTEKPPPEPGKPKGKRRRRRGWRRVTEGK
UBC9 SUMO inh: SUMOylation inhibition | P63279 | HTRF SUMOylation assay, SAE1/SAE2 + UBC9, in vitro | AID 2006 | 0.36% of 290,000 active | inhibition, % at 35 µM; in the data active means inhibition above about 50%, passing the limit was not always enough
Casp6 inh: caspase-6 (human) enzyme inhibition; P55212; purified caspase-6, Z-VEID-R110 cleavage fluorescence; inhibition, % at 12.5 µM; 0.53% of 350,000 active;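 active means mean inhibition across replicates at least about 35%, with every replicate also reaching that limit, limit read from the data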;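 further: 0% = median of neutral control wells and 100% = no fluorescence left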
Starred values were filed as active, the others as inactive; ! = not active in a repeat.

What do the screens show for `O=C1CC(NS(=O)(=O)c2cc(F)ccc2F)CN1c1cccc(F)c1` (configuration not stated)?
SIRT5 block: -2; NSD2 inh: 0; Casp6 inh: 37*

What do the screens show for `CCOC(=O)C(C)On1c(-c2ccccc2)nc2ccc([N+](=O)[O-])cc21` (configuration not stated)?
NSD2 inh: 5; UBC9 SUMO inh: 33

Results for CN(C)C(=O)C[C@H]1CC[C@@H](NC(=O)C2CCOCC2)[C@@H](CO)O1 ?
SIRT5 block: 0; Casp6 inh: 2

How did COc1ccccc1NS(=O)(=O)c1cc(C(=O)NC2CCN(Cc3ccccc3)CC2)ccc1C do in these assays?
SIRT5 block: -14; NSD2 inh: 1; Casp6 inh: 55*

Results for COc1ccccc1NC(=O)C(C)OC(=O)CCC1CCCCC1 (configuration not stated) ?
SIRT5 block: -3; NSD2 inh: 10; UBC9 SUMO inh: -7; Casp6 inh: 53*

How did COc1ccc(NC(=O)Nc2ccc3c(c2)C(=O)N([C@H](C)CO)C[C@@H](C)[C@@H](CN(C)S(=O)(=O)c2ccc(Cl)cc2)O3)cc1 do in these assays?
SIRT5 block: 6; Casp6 inh: -1

How did COc1ccc(NC(=O)Nc2ccc3c(c2)C(=O)N([C@H](C)CO)C[C@@H](C)[C@H](CN(C)C(=O)Nc2ccc(OC)cc2)O3)cc1 do in these assays?
SIRT5 block: -5; Casp6 inh: -4

What do the screens show for `CC(Cc1c[nH]c2ccccc12)C(=O)O` (configuration not stated)?
SIRT5 block: 6; UBC9 SUMO inh: 3; Casp6 inh: 38*

Results for COc1ccc(S(=O)(=O)Nc2ccc3c(c2)CC(=O)N([C@@H](C)CO)C[C@@H](C)[C@@H](CN(C)Cc2ccc(Oc4ccccc4)cc2)O3)cc1 ?
SIRT5 block: 14

What do the screens show for `N=C1SCC(=O)N1c1ncc(Cc2ccccc2Cl)s1`?
SIRT5 block: -4; NSD2 inh: -1; UBC9 SUMO inh: -1; Casp6 inh: 1

How did COc1ccc(S(=O)(=O)N(C)C[C@@H]2OCCCC[C@H](C)Oc3ccc(NS(=O)(=O)c4ccc(F)cc4)cc3C(=O)N([C@H](C)CO)C[C@H]2C)cc1 do in these assays?
SIRT5 block: 19*; Casp6 inh: 3

How did O=C(Nc1cccc(S(=O)(=O)NC2=NCCCCC2)c1)c1cc(-c2ccncc2)nc2ccccc12 do in these assays?
SIRT5 block: 0; NSD2 inh: 1; UBC9 SUMO inh: 8; Casp6 inh: 4

How did CO[C@@H]1CN(C)C(=O)c2cc(NS(=O)(=O)c3ccccc3)ccc2OC[C@H](C)NC[C@@H]1C do in these assays?
Casp6 inh: 1

Results for C[C@@H]1CN([C@H](C)CO)C(=O)c2cccc(NC(=O)Nc3ccc(C(F)(F)F)cc3)c2O[C@H]1CN(C)S(=O)(=O)c1cccs1 ?
SIRT5 block: 17*; Casp6 inh: -1

Results for C[C@H]1CN([C@@H](C)CO)S(=O)(=O)c2ccc(-c3cccc(F)c3)cc2O[C@@H]1CN(C)S(=O)(=O)c1ccccc1 ?
SIRT5 block: 16*; Casp6 inh: -1

What do the screens show for `O=C(NCc1cccnc1)c1ccc(Cn2c(=S)[nH]c3ccc(Br)cc3c2=O)cc1`?
SIRT5 block: 16*; NSD2 inh: 0; UBC9 SUMO inh: 19; Casp6 inh: -5

Results for Cc1cccc(/C=C2/Sc3ccc(C(=O)NCCCN4CCOCC4)cc3NC2=O)c1 ?
SIRT5 block: -5; NSD2 inh: -2; UBC9 SUMO inh: 4; Casp6 inh: 4

What do the screens show for `C[C@H]1CN([C@@H](C)CO)C(=O)c2cc(-c3cncnc3)cnc2O[C@@H]1CN(C)C(=O)Cc1ccccn1`?
SIRT5 block: 0; Casp6 inh: -1

How did C[C@@H]1CN([C@H](C)CO)C(=O)CCCn2cc(nn2)CO[C@@H]1CN(C)Cc1ccncc1 do in these assays?
SIRT5 block: -5; Casp6 inh: -1

Results for CO[C@@H]1CN(C)C(=O)c2ccc(NS(=O)(=O)c3ccc(-c4ccccc4)cc3)cc2OC[C@@H](C)NC[C@@H]1C ?
SIRT5 block: 7; Casp6 inh: -3

Results for CO[C@H]1CN(C)C(=O)c2cc(NS(=O)(=O)c3ccccc3C)ccc2OC[C@H](C)N(S(C)(=O)=O)C[C@H]1C ?
SIRT5 block: -14; Casp6 inh: -1

How did CCC(=O)N(C)C[C@@H]1Oc2cc(C#CCC(C)C)ccc2S(=O)(=O)N([C@@H](C)CO)C[C@@H]1C do in these assays?
SIRT5 block: 2; Casp6 inh: -1

What do the screens show for `CCCNC(=O)N1CC(=O)N2[C@@H](CO)[C@H](c3ccc(C#Cc4cccc(F)c4)cc3)[C@@H]2C1`?
SIRT5 block: -6; Casp6 inh: -1

How did Cc1cccc(S(=O)(=O)N[C@H]2CC[C@H](CCNS(=O)(=O)c3ccccc3F)O[C@@H]2CO)c1 do in these assays?
SIRT5 block: 10; Casp6 inh: -3

How did CC(C)NC(=O)Nc1ccc2c(c1)C(=O)N([C@H](C)CO)C[C@H](C)[C@@H](CN(C)S(=O)(=O)c1ccccc1)OCCCC[C@H](C)O2 do in these assays?
SIRT5 block: 1; Casp6 inh: 40*

Results for CC(C)CC#Cc1ccc2c(c1)O[C@H](CN(C)C(=O)C1CCCCC1)[C@@H](C)CN([C@H](C)CO)S2(=O)=O ?
SIRT5 block: 21*; Casp6 inh: 0

Results for NNC(=S)Nc1cccc(-c2n[nH]c(=S)o2)c1 ?
SIRT5 block: 18*; NSD2 inh: -22; UBC9 SUMO inh: 14; Casp6 inh: 1

How did CCS(=O)(=O)N[C@H]1CC[C@@H](CC(=O)NCc2ccc(F)cc2)O[C@@H]1CO do in these assays?
SIRT5 block: 2; Casp6 inh: 21

What do the screens show for `C[C@H]1CN([C@@H](C)CO)C(=O)c2cc(Br)cnc2O[C@H]1CN(C)C(=O)c1ccccn1`?
SIRT5 block: 19*!; Casp6 inh: -3

What do the screens show for `Cc1ccc([N+](=O)[O-])cc1NC(=O)C(C)N1CCCCC1` (configuration not stated)?
SIRT5 block: 1; NSD2 inh: -1; UBC9 SUMO inh: 12; Casp6 inh: 40*

What do the screens show for `COc1ccc(S(=O)(=O)Nc2ccc3c(c2)[C@H]2C[C@@H](CC(=O)O)O[C@H](CO)[C@H]2O3)cc1`?
SIRT5 block: -5; Casp6 inh: 0

How did O=C(c1ccccc1)N1CCCc2ccccc21 do in these assays?
SIRT5 block: -1; NSD2 inh: -1; UBC9 SUMO inh: -36; Casp6 inh: -2

How did O=C(C[C@H]1C[C@H]2c3cc(NC(=O)Nc4ccccc4F)ccc3O[C@H]2[C@@H](CO)O1)NCc1ccncc1 do in these assays?
SIRT5 block: 16*; Casp6 inh: -2

What do the screens show for `COc1ccccc1NC(=O)/C=C/c1ccc(OC)c(S(=O)(=O)N2CCOCC2)c1`?
SIRT5 block: 0; NSD2 inh: -5; UBC9 SUMO inh: 19; Casp6 inh: -4

How did COc1ccc(S(=O)(=O)Nc2cccc3c2O[C@H](CN(C)C(=O)NC2CCCCC2)[C@H](C)CN([C@H](C)CO)C3=O)cc1 do in these assays?
SIRT5 block: 4; Casp6 inh: -2

Results for CCN1CCN(C2=C(NS(=O)(=O)c3ccc(Br)cc3)C(=O)c3ccccc3C2=O)CC1 ?
SIRT5 block: 4; NSD2 inh: 90*; UBC9 SUMO inh: 27; Casp6 inh: 68*

How did C[C@H](NC(=O)C[C@@H]1CC[C@H]2[C@@H](COC[C@@H](O)CN2Cc2ccc(C(F)(F)F)cc2)O1)c1ccccc1 do in these assays?
SIRT5 block: 17*; Casp6 inh: -1
